Results published in PubChem BioAssay (EPA / NIEHS).
Records with an inconclusive call do not appear. Calls of active or inactive are those of the source. How the source made its calls: active means hit-call score of the fitted dose curve at least 0.9, where 1 is the maximum; inconclusive means response in the unintended direction; inactive means score below 0.9.

assay: STM_H9_NormalizedViability: Cytotoxicity Assessment at 120 hours in the Stemina devTOX quickPredict H9 human embryonic stem cell (hESC)-based Assay (AID 2283784)
Experimental: STM_H9_viability utilizes undifferentiated H9 cells to measure cell viability.STM_H9_NormalizedViability is a component calculated in the STM_H9_viability assay. It measures cell viability using background corrected relative fluorescence units (RFU) value from the CellTiterFluor Assay normalized to the value of the 0.1% DMSO neutral control treatment (by 96-well plate)Data from the assay component STM_H9_Viability was analyzed at the assay endpoint STM_H9_Viability_Norm in the positive analysis fitting direction relative to DMSO as the negative control and baseline of activity. Using a type of viability reporter, loss-of-signal activity can be used to understand viability.
H9 hESCs maintained in a pluripotent state were exposed to test compound for 72h with chemical replenishment with media replacement every 24h. Cell-conditioned media from the final 24-h treatment period was collected for analysis of the targeted biomarker, and cell viability of the corresponding cell layer was assessed. The chemical library was tested in blinded fashion. Each test plate included 1uM Methotrexate (MTX; Selleck Chemicals, Houston, Texas) as a positive reference, 5 nM MTX as a negative reference, 0.1% DMSO as the neutral (vehicle) control, and sample-level media blanks.H9 cell-conditioned media from the final 24-h treatment period was collected for analysis of the targeted biomarker and cell viability was measured from the corresponding cell layer. Cell viability was measured using the CellTiter-Fluor assay (Promega, Madison, Wisconsin) based on proteolytic cleavage of a substrate to fluorescent signal proportional to the number of living cells. The cell viability Relative Fluorescence Unit (RFU) was background corrected and normalized to mean RFU of the neutral control (0.1% DMSO). The collected H9-cell-conditioned media samples were processed for targeted biomarker analysis as described (Palmer et al., 2013). Briefly, spent media samples were deproteinized (40% acetonitrile) and processed for UPLC-HRMS. Data acquisition was performed using 4 separate UPLC-HRMS systems, consisting of an Agilent 1290 Infinity LC system (Agilent Technologies) interfaced with an Agilent high-resolution mass spectrometer (models G6520A, G6520B, G6530A, and G6224A). A Waters Acquity UPLC BEH Amide column (2.1mm x 50mm, 1.7lm particle size; Waters, Milford, Massachusetts) maintained at 40C was applied for separation of metabolites using a 6.5min solvent gradient with 0.1% formic acid in water and 0.1% formic acid in acetonitrile (1.0ml/min flow rate). Data were acquired using MassHunter Acquisition software (version B 04.00, Agilent Technologies). The extracted ion chromatogram (EIC) areas for ORN, CYSS, and their respective spike-in C13-standards were determined using the Agilent MassHunter Quantitative Analysis software, version B.05.00 or newer (Agilent Technologies), and data were normalized as described in Palmer et al. (2017).

Compound	AC50	outcome
CN(C)C(=S)SSC(=S)N(C)C	50 µM (active)	
COc1nc(NC(C)C)nc(NC(C)C)n1		inactive
OC(c1ccc(Cl)cc1)(c1cncnc1)c1ccccc1Cl (stereo unspecified)		inactive
CC(C)(C)c1ccc(CSc2cnn(C(C)(C)C)c(=O)c2Cl)cc1	0.12 µM (active)	
CCCCOC(=O)c1ccccc1C(=O)OCCCC	50 µM (active)	
CCOC(=O)CC(SP(=S)(OC)OC)C(=O)OCC (stereo unspecified)	78.9 µM (active)	
CC1COC(Cn2cncn2)(c2ccc(Oc3ccc(Cl)cc3)cc2Cl)O1 (stereo unspecified)	6.39 µM (active)	
CCNc1nc(Cl)nc(NCC)n1		inactive
CCNc1nc(Cl)nc(NC(C)C)n1		inactive
CCCCC(CC)COC(=O)c1ccccc1C(=O)OCC(CC)CCCC (stereo unspecified)		inactive
CO/C=C(/C(=O)OC)c1ccccc1Oc1cc(Oc2ccccc2C#N)ncn1		inactive
CCCC1COC(Cn2cncn2)(c2ccc(Cl)cc2Cl)O1 (stereo unspecified)	71.2 µM (active)	
CCc1nn(C)c(C(=O)NCc2ccc(C(C)(C)C)cc2)c1Cl	2.12 µM (active)	
C=CC1(C)OC(=O)N(c2cc(Cl)cc(Cl)c2)C1=O (stereo unspecified)		inactive
C=CCC1=C(C)[C@@H](OC(=O)[C@@H]2[C@@H](C=C(C)C)C2(C)C)CC1=O		inactive
C#CCOS(=O)OC1CCCCC1Oc1ccc(C(C)(C)C)cc1 (stereo unspecified)	3.86 µM (active)	
COC(=O)N(OC)c1ccccc1COc1ccn(-c2ccc(Cl)cc2)n1	0.5 µM (active)	
CCCCNC(=O)n1c(NC(=O)OC)nc2ccccc21	7.21 µM (active)	
N#Cc1nn(-c2c(Cl)cc(C(F)(F)F)cc2Cl)c(N)c1S(=O)C(F)(F)F (stereo unspecified)	66.1 µM (active)	
COC(=O)c1ccccc1C(=O)OC		inactive
CON(C)C(=O)Nc1ccc(Cl)c(Cl)c1		inactive
